# Results from the supplement of paper PMC8728848.
# Only a selection was taken, and the strongest signals are over-represented in it overall.
# B1: CIH1 (Colletotrichum higginsianum) (protein)
# chain: LPQATPTTPTPTSASAAATISATSSPTCSPGPVIDYTVVSGDTLTIISQRFSSGICNIADASGITNPNFLSLGQVLQVPTYVCTPDNTSCLAKEGSDTCVEGGPATHTIVAGDTFFLVAQSLGLDVNALLAANEGVDPLLLQIGDVINIPVC
# How the values were obtained:
# Test in all cases: glycan array binding signal (z-score within array); higher = stronger binding
# Conditions in all cases: glycan notation: IUPAC condensed, linker removed
# [1] = biological target: Fuc(a1-2)Gal(b1-3)[Fuc(a1-4)]GlcNAc(b1-2)Man(a1-3)[Fuc(a1-2)Gal(b1-3)[Fuc(a1-4)]GlcNAc(b1-2)Man(a1-6)]Man(b1-4)GlcNAc(b1-4)GlcNAc
# Outline: (§1)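 Glycan array data came from 3228 arrays in the Consortium for Functional Glycomics database, and only arrays with an available protein sequence were kept. Glycan names were put into IUPAC-condensed notation, and columns mapping to the same glycan were averaged. The binding signal is a within-array Z-score, averaged across arrays of one protein sequence run at different concentrations or buffers and across linkers. A negative Z-score can be read as non-binding.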
# Fuc(a1-2)Gal(b1-4)Glc6S = biological target: Fuc(a1-2)Gal(b1-4)Glc6S
# Outline: as §1
# [2] = biological target: Fuc(a1-2)Gal(b1-4)GlcNAc(b1-2)[Fuc(a1-2)Gal(b1-4)GlcNAc(b1-4)]Man(a1-3)[Fuc(a1-2)Gal(b1-4)GlcNAc(b1-2)Man(a1-6)]Man(b1-4)GlcNAc(b1-4)GlcNAc
# Outline: as §1
# [3] = biological target: Fuc(a1-2)Gal(b1-4)GlcNAc6S
# Outline: as §1
# [4] = biological target: Fuc(a1-2)[GalNAc(a1-3)]Gal(b1-4)GlcNAc(b1-2)Man(a1-3)[Fuc(a1-2)[GalNAc(a1-3)]Gal(b1-4)GlcNAc(b1-2)Man(a1-6)]Man(b1-4)GlcNAc(b1-4)GlcNAc
# Outline: as §1
# [5] = biological target: Fuc(a1-2)[GalNAc(a1-4)]Gal(b1-4)GlcNAc
# Outline: as §1
# [6] = biological target: Fuc(a1-3)[Gal(b1-4)]Glc6S
# Outline: as §1
# [7] = biological target: Fuc(a1-3)[Gal3S(b1-4)]GlcNAc
# Outline: as §1
# [8] = biological target: Gal(a1-3)Gal(b1-4)[Fuc(a1-3)]GlcNAc(b1-2)Man(a1-3)[Gal(a1-3)Gal(b1-4)[Fuc(a1-3)]GlcNAc(b1-2)Man(a1-6)]Man(b1-4)GlcNAc(b1-4)GlcNAc
# Outline: as §1
# Gal(a1-4)GlcNAc = biological target: Gal(a1-4)GlcNAc
# Outline: as §1
# [9] = biological target: Gal(b1-3)GalNAc(b1-3)Gal(a1-4)Gal(b1-4)Glc
# Outline: as §1
# [10] = biological target: Gal(b1-3)GalNAc(b1-4)Gal(b1-4)Glc
# Outline: as §1
# [11] = biological target: Gal(b1-3)GlcNAc(b1-3)Gal(b1-4)[Fuc(a1-3)]GlcNAc(b1-6)[Gal(b1-3)GlcNAc(b1-3)]Gal(b1-4)Glc
# Outline: as §1
# [12] = biological target: Gal(b1-4)GlcNAc(b1-3)Gal(b1-4)[Fuc(a1-3)]GlcNAc(b1-3)Gal(b1-4)[Fuc(a1-3)]GlcNAc
# Outline: as §1
# [13] = biological target: Gal(b1-4)GlcNAc(b1-6)[Gal(b1-3)]GalNAc
# Outline: as §1
# Gal3S(b1-4)GlcNAc = biological target: Gal3S(b1-4)GlcNAc
# Outline: as §1
# [14] = biological target: Gal3S(b1-4)[Fuc(a1-3)]Glc
# Outline: as §1
# [15] = biological target: Gal3S(b1-4)[Fuc(a1-3)]Glc6S
# Outline: as §1
# Gal6S(b1-4)Glc = biological target: Gal6S(b1-4)Glc
# Outline: as §1
# [16] = biological target: GalNAc(a1-3)GalNAc(b1-3)Gal(a1-4)Gal(b1-4)GlcNAc
# Outline: as §1
# GalNAc3S(b1-4)GlcNAc = biological target: GalNAc3S(b1-4)GlcNAc
# Outline: as §1
# [17] = biological target: Glc(a1-4)Glc(a1-4)Glc(a1-4)Glc
# Outline: as §1
# Glc(b1-4)Glc = biological target: Glc(b1-4)Glc
# Outline: as §1
# [18] = biological target: GlcNAc(a1-4)Gal(b1-4)GlcNAc(b1-3)Gal(b1-4)GlcNAc(b1-3)Gal(b1-4)GlcNAc
# Outline: as §1
# [19] = biological target: GlcNAc(b1-2)[GlcNAc(b1-4)]Man(a1-3)[GlcNAc(b1-4)][GlcNAc(b1-2)Man(a1-6)]Man(b1-4)GlcNAc(b1-4)GlcNAc
# Outline: as §1
# [20] = biological target: GlcNAc(b1-4)GlcNAc(b1-4)GlcNAc
# Outline: as §1
# [21] = biological target: GlcNAc(b1-4)GlcNAc(b1-4)GlcNAc(b1-4)GlcNAc(b1-4)GlcNAc
# Outline: as §1
# [22] = biological target: GlcNAc(b1-4)GlcNAc(b1-4)GlcNAc(b1-4)GlcNAc(b1-4)GlcNAc(b1-4)GlcNAc
# Outline: as §1
# [23] = biological target: GlcNAc(b1-6)Gal(b1-4)GlcNAc
# Outline: as §1
# [24] = biological target: GlcNAc6S(b1-3)Gal(b1-4)GlcNAc
# Outline: as §1
# Man(a1-3)[Man(a1-6)]Man = biological target: Man(a1-3)[Man(a1-6)]Man
# Outline: as §1
# [25] = biological target: Man(a1-3)[Man(a1-6)]Man(b1-4)GlcNAc(b1-4)GlcNAc
# Outline: as §1
# [26] = biological target: Neu5Ac(a2-3)Gal(b1-3)GalNAc(b1-4)[Neu5Ac(a2-3)]Gal(b1-4)Glc
# Outline: as §1
# [27] = biological target: Neu5Ac(a2-3)Gal(b1-3)GlcNAc
# Outline: as §1
# [28] = biological target: Neu5Ac(a2-3)Gal(b1-4)GlcNAc(b1-2)Man(a1-3)[GlcNAc(b1-2)Man(b1-4)GlcNAc(b1-2)Man(a1-6)]Man(b1-4)GlcNAc(b1-4)GlcNAc
# Outline: as §1
# [29] = biological target: Neu5Ac(a2-3)Gal(b1-4)[Fuc(a1-3)]GlcNAc
# Outline: as §1
# [30] = biological target: Neu5Ac(a2-6)Gal(b1-4)GlcNAc(b1-2)Man(a1-3)Man(b1-4)GlcNAc(b1-4)GlcNAc
# Outline: as §1
# [31] = biological target: Neu5Ac(a2-6)Gal(b1-4)GlcNAc(b1-2)Man(a1-6)[Gal(b1-4)GlcNAc(b1-2)Man(a1-3)]Man(b1-4)GlcNAc(b1-4)GlcNAc
# Outline: as §1
# [32] = biological target: Neu5Ac(a2-6)GlcNAc(b1-4)GlcNAc(b1-4)GlcNAc
# Outline: as §1
# [33] = biological target: Neu5Ac(a2-8)Neu5Ac(a2-8)Neu5Ac
# Outline: as §1
# Neu5Gc(a2-3)Gal(b1-4)Glc = biological target: Neu5Gc(a2-3)Gal(b1-4)Glc
# Outline: as §1
binder,measurement,setting,value
B1,glycan array binding signal (z-score),[1],0.015
same,glycan array binding signal (z-score),Fuc(a1-2)Gal(b1-4)Glc6S,-0.071
same,glycan array binding signal (z-score),[2],-0.061
same,glycan array binding signal (z-score),[3],0.014
same,glycan array binding signal (z-score),[4],-0.074
same,glycan array binding signal (z-score),[5],-0.071
same,glycan array binding signal (z-score),[6],-0.072
same,glycan array binding signal (z-score),[7],-0.065
same,glycan array binding signal (z-score),[8],0.011
same,glycan array binding signal (z-score),Gal(a1-4)GlcNAc,-0.052
same,glycan array binding signal (z-score),[9],-0.071
same,glycan array binding signal (z-score),[10],-0.063
same,glycan array binding signal (z-score),[11],-0.057
same,glycan array binding signal (z-score),[12],-0.079
same,glycan array binding signal (z-score),[13],-0.072
same,glycan array binding signal (z-score),Gal3S(b1-4)GlcNAc,-0.067
same,glycan array binding signal (z-score),[14],-0.081
same,glycan array binding signal (z-score),[15],0.006
same,glycan array binding signal (z-score),Gal6S(b1-4)Glc,-0.079
same,glycan array binding signal (z-score),[16],-0.066
same,glycan array binding signal (z-score),GalNAc3S(b1-4)GlcNAc,-0.066
same,glycan array binding signal (z-score),[17],-0.047
same,glycan array binding signal (z-score),Glc(b1-4)Glc,-0.046
same,glycan array binding signal (z-score),[18],-0.08
same,glycan array binding signal (z-score),[19],-0.065
same,glycan array binding signal (z-score),[20],2.91
same,glycan array binding signal (z-score),[21],9.28
same,glycan array binding signal (z-score),[22],20
same,glycan array binding signal (z-score),[23],-0.073
same,glycan array binding signal (z-score),[24],-0.055
same,glycan array binding signal (z-score),Man(a1-3)[Man(a1-6)]Man,-0.045
same,glycan array binding signal (z-score),[25],-0.069
same,glycan array binding signal (z-score),[26],-0.055
same,glycan array binding signal (z-score),[27],-0.05
same,glycan array binding signal (z-score),[28],-0.08
same,glycan array binding signal (z-score),[29],-0.069
same,glycan array binding signal (z-score),[30],-0.004
same,glycan array binding signal (z-score),[31],-0.069
same,glycan array binding signal (z-score),[32],-0.004
same,glycan array binding signal (z-score),[33],-0.065
same,glycan array binding signal (z-score),Neu5Gc(a2-3)Gal(b1-4)Glc,-0.081
